# Experimental data taken from PubChem BioAssay.
# Where “and” joins values, the source holds several entries; their conditions need not be identical. Identical values can stand only once. For part of these data: Entries with a potency or affinity are not part of this list. Some structures have more than one record in an assay (separate samples or runs), and their calls can disagree. Calls of active or inactive are those of the source. Unless noted, no rule for the calls is given here.
# Assays:
# [1] = P. berghei load reduction in hepatocytes – cell-based, HepG2, luciferase luminescence, HepG2 viability, primary screen (AID 624349; in the data active = parasite load remaining mostly below about 12%, no sharp cut-off; inactive = mostly above about 10%;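 also: 100% = mean of DMSO negative control wells on the same plate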); conditions: P. berghei liver stage in HepG2, luciferase luminescence, concentration not given here; parasite load remaining: stronger effect = lower value; viability: measured here: HepG2 viability without parasites
# [2] = Wnt pathway potentiators raising nuclear beta-catenin – imaging, WNT3A-conditioned medium, mouse C2C12, NPC library, primary screen (AID 1117326; in the data active = nuclear beta-catenin stimulation mostly above about 4.2%, no sharp cut-off; inactive = mostly below about 10%); conditions: stronger effect = higher value
# [3] = stimulators of insulin release from INS-1E, primary screen, cell-based, 5 mM glucose, NPC library (AID 1117329;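 active = compound raises insulin release from rat beta cells at 5 mM glucose, no numeric limit stated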); conditions: rat INS-1E insulin secretion, at 10 µM, stronger effect = higher value
# [4] = growth inhibition of GSK3B-pretreated HCT116 cells – cell-based, CellTiter-Glo, 0.2 to 20 µM (AID 1117336;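 active = compounds lowering colon cancer cell viability after pretreatment blocking the GSK3B kinase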); conditions: HCT116 viability after GSK3B inhibitor, at 20 µM, stronger effect = higher value
# [5] = inhibition of endothelial tube formation, primary screen, imaging, VEGF stimulated, CD31 staining, tube area, NPC library (AID 1117340;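 active = compound that reduces growth-factor-driven endothelial tube area in a mixed cell culture, no cutoff stated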); conditions: VEGF-stimulated ADSC/ECFC co-culture, at 10 µM, stronger effect = higher value
# [6] = GLP1 release stimulators, primary, NCI-H716, NPC library (AID 1117341;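 active = compound raises GLP1 secretion from the human gut endocrine cells, with no numeric limit stated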); conditions: NCI-H716 cells, at 10 µM, stronger effect = higher value
# [7] = HCT116 colon cancer cell growth inhibition, primary screen, CellTiter-Glo luminescence, NPC library (AID 1117342;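 active = compounds that lower survival of HCT116 colon cancer cells in the luminescence readout, no numeric limit stated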); conditions: at 20 µM (top of the series)
# [8] = reduced SW480 viability measured with CellTiter-Glo, NPC library, primary (AID 1117343;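 active = compounds that lower viability of the colon cancer cells in the luminescence readout, with no numeric limit stated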); conditions: CellTiter-Glo luminescence; at 20 µM (top of the series)
# [9] = NPC library primary testing for decreased DLD-1 cell viability via CellTiter-Glo (AID 1117346;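 active = compounds that lower survival of DLD-1 colon cancer cells in the luminescence readout, no cutoff given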); conditions: DLD-1 viability, CellTiter-Glo luminescence; at 20 µM (top of the series)
# [10] = system: Hepatitis C virus NS3 helicase; assay: blockers of NS3h binding to ssDNA – biochemical, fluorescence polarization, LOPAC1280 library, primary screen (AID 687035; in the data active = inhibition above about 37%); conditions: Purified HCV NS3 helicase, Cy5-dT15 ssDNA binding fluorescence polarization; stronger effect = higher value; concentration not given here
# [11] = compounds altering Cy5-DNA-NS3h complex signal – biochemical, LOPAC1280, artefact control for HCV NS3 helicase inhibitor project (AID 687037); conditions: Cy5-DNA-NS3h complex fluorescence interference counterscreen
# [12] = biological target: Calcium-dependent protein kinase 1 (Plasmodium falciparum (isolate 3D7)) (UniProt P62344); assay: PfCDPK1 kinase inhibitors, biochemical, TCAMS library (AID 1159585; cut-off not given, nearly all actives have IC50 up to about 0.98 µM;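 also: inhibitors leave more ATP so luminescence rises with inhibition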); conditions: recombinant PfCDPK1, Kinase-Glo ATP depletion luminescence
# [13] = biological target: Plasmodium falciparum protein kinase 6 (PK6, PF3D7_1337100) (UniProt Q8IDW1); assay: PfPK6 kinase inhibitors, biochemical, TCAMS library (AID 1159586); conditions: recombinant PfPK6, Kinase-Glo ATP depletion luminescence
# [14] = signal quenchers or enhancers, Cy5 substrate/SSB – biochemical, NIH Clinical Collection, E. coli SSB, artefact control for HCV NS3 helicase inhibitor project (AID 743268); conditions: Cy5-oligo bound E. coli SSB, fluorescence interference
# [15] = system: Hepatitis C virus NS3 helicase; assay: blockers of NS3h binding to DNA – biochemical, fluorescence polarization, NIH Clinical Collection, primary screen (AID 743270); conditions: NS3 helicase binding to Cy5-dT15 DNA, stronger effect = higher value, concentration not given here
# [16] = biological target: Single-stranded DNA-binding protein (Escherichia coli (strain K12)) (UniProt P0AGE0); assay: SSB-ssDNA binding inhibitors – biochemical, fluorescence polarization, NIH Clinical Collection, counter-screen for HCV NS3 helicase inhibitor project (AID 743271; in the data active = inhibition above about 28%); conditions: E. coli SSB-DNA binding, stronger effect = higher value, concentration not given here
# [17] = compounds distorting NS3 helicase fluorescence signal – biochemical, NIH Clinical Collection, artefact control for HCV NS3 helicase inhibitor project (AID 743272); conditions: fluorescence interference counterscreen, HCV NS3 helicase assay; stronger effect = lower value;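 also: HCV NS3 helicase with a Cy5 labelled single stranded DNA probe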
# [18] = system: Neuropilin-2 / VEGF-C interaction (human); assay: small molecules blocking Neuropilin-2/VEGF-C interaction – biochemical, microplate binding format, z-score (AID 743281); conditions: microplate NRP2/VEGF-C binding assay; stronger effect = lower value
# Sequence of Calcium-dependent protein kinase 1 (Plasmodium falciparum (isolate 3D7)) (P62344 whole entry, looked up): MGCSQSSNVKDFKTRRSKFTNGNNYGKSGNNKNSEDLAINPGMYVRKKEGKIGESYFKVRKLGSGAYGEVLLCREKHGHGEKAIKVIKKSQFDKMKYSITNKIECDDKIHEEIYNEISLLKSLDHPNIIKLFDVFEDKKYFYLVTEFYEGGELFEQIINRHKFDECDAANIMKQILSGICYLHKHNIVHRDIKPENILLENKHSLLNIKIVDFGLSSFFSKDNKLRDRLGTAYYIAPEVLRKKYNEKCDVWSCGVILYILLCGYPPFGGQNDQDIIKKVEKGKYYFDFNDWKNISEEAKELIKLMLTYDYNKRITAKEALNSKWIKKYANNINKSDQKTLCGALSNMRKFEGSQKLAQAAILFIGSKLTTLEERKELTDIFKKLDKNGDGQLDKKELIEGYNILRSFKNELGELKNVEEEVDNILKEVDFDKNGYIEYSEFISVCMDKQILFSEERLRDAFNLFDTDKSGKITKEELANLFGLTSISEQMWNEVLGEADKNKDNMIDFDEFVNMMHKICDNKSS
# Sequence of Plasmodium falciparum protein kinase 6 (PK6, PF3D7_1337100) (Q8IDW1 1-305): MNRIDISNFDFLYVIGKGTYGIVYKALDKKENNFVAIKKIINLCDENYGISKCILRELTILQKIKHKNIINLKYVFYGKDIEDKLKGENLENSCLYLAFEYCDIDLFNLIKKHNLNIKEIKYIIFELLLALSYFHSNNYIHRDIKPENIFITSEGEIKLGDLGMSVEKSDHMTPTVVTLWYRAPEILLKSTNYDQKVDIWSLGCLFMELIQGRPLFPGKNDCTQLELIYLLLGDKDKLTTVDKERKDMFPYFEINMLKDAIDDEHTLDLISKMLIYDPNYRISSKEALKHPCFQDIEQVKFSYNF
SMILES,parasite load remaining [1],viability [1],nuclear beta-catenin stimulation ([2]; at 10 µM),"nuclear beta-catenin stimulation ([2]; stimulation, at 2 µM) [%]",insulin secretion stimulation [3],viability decrease [4],tube area decrease [5],GLP1 secretion stimulation [6],inhibition of viability [7],viability decrease (inhibition) [8],viability decrease (inhibition) [9],inhibition [10],fluorescence ratio (interference) [11],outcome [12],outcome [13],fluorescence ratio [14],inhibition [15],inhibition [16],fluorescence ratio [17],z-score [18]
C[C@@H]1CN(c2c(F)c(N)c3c(=O)c(C(=O)O)cn(C4CC4)c3c2F)C[C@H](C)N1,16.6% (inactive),70%,-1.1% (inactive),-1.1,2.1% (inactive),13.2% (inactive),-14.6% (inactive),0.3% (inactive),23.4% (inactive),-0.6% (inactive),-18.8% (inactive),–,–,–,–,–,–,–,–,–
CCCCCCCC/C=C\CCCCCCCC(=O)NCc1ccc(O)c(OC)c1,–,–,0% (inactive),-1.2,3.15% (inactive),26.6% (inactive),17.4% (inactive),6.2% (inactive),65.7% (active),47.5% (inactive),53.1% (active),-4% (inactive),1 (inactive),inactive,inactive,–,–,–,–,–
CNCC(O)c1ccc(O)c(O)c1 (stereo unspecified),40.1% (inactive),89%,-1.1% (inactive),-0.9,5.7% (inactive),58.5% (active),-33.6% (inactive),2.7% (inactive),29% (inactive),58.9% (active),17.7% (inactive),0% (inactive),1 (inactive),–,–,1.02 (inactive),-1.36% (inactive),15.5% (inactive),1.02 (inactive),–
CCCCN(CCCC)CCC(O)c1cc2c(Cl)cc(Cl)cc2c2cc(C(F)(F)F)ccc12 (stereo unspecified),57.2% (inactive),69.5%,5.2% (inactive),0.7,0.4% (inactive),99.2% (active),96.1% (active),-0.7% (inactive),105% (active),131% (active),100% (active),–,–,–,–,–,–,–,–,–
O=C(NCCN1CCOCC1)c1ccc(Cl)cc1,153% (inactive) and 134% (inactive),108% and 80.7%,0.1% (inactive),0.4,-2.6% (inactive),-7.6% (inactive),6% (inactive),0.4% (inactive),-2.6% (inactive),35.1% (inactive),-7.9% (inactive),-6% (inactive),0.9 (inactive),–,–,1.03 (inactive),5.94% (inactive),8.37% (inactive),0.99 (inactive),-0.561 (inactive)
CCCCc1ccc2nc(NC(=O)OC)[nH]c2c1,83.6% (inactive),85.5%,81.2% (active),61.1,-1.7% (inactive),91.7% (active),108% (active),-5.4% (inactive),67.5% (active),33.8% (inactive),50.6% (active),–,–,inactive,inactive,–,–,–,–,–
CCOc1ccc2nc3cc(N)ccc3c(N)c2c1,–,–,9.5% (inactive),0.7,3.5% (inactive),81.2% (active),73.3% (active),8.6% (inactive),70.6% (active),121% (active),47.2% (inactive),–,–,inactive,inactive,–,–,–,–,–
CCN(CC)Cc1cc(Nc2ccnc3cc(Cl)ccc23)ccc1O,2.94% (inactive) and 43.6% (inactive),35.5% and 83.9%,0.5% (inactive),-1.5,9.6% (inactive),82% (active),39.9% (inactive),-1.3% (inactive),83.2% (active),87.3% (active),44.8% (inactive),–,–,inactive,inactive,–,–,–,–,–
Cc1c(Nc2ncccc2C(=O)O)cccc1C(F)(F)F,99.9% (inactive) and 46.5% (inactive),95.4% and 105%,4.9% (inactive),-0.2,-1.5% (inactive),-24.9% (inactive),5.8% (inactive),-1.7% (inactive),0.73% (inactive),75.8% (active),21.9% (inactive),–,–,–,–,–,–,–,–,–
O=NN(CCCl)C(=O)NC1CCCCC1,11.7% (inactive),78%,11.8% (inactive),3.7,-0.3% (inactive),11.8% (inactive),56.7% (active),-0.1% (inactive),-0.2% (inactive),57.8% (active),3.5% (inactive),–,–,–,–,–,–,–,–,–
NC(N)=NC(=O)Cc1c(Cl)cccc1Cl,29.4% (inactive) and 52.8% (inactive) and 54.1% (inactive),118% and 76.4% and 154%,-0.4% (inactive),2.6,-2.2% (inactive),16.7% (inactive),11.5% (inactive),-3% (inactive),68.9% (active),34.1% (inactive),29% (inactive),1% (inactive),1 (inactive),–,–,–,–,–,–,–
CC(C)(C)NC(=O)[C@H]1CC[C@H]2[C@@H]3CC[C@H]4NC(=O)C=C[C@]4(C)[C@H]3CC[C@]12C,85.8% (inactive) and 62.9% (inactive) and 31.1% (inactive),103% and 63% and 78%,5.2% (inactive),2,0.6% (inactive),5.3% (inactive),8.2% (inactive),6.1% (inactive),5.67% (inactive),7.4% (inactive),-4% (inactive),–,–,–,–,1.05 (inactive),0.4% (inactive),-2.41% (inactive),1.02 (inactive),–
NC1CCN(c2cccc(Cl)n2)CC1,103% (inactive),71.3%,-1.8% (inactive),1.1,-0.7% (inactive),-6.2% (inactive),3.8% (inactive),3.8% (inactive),14.7% (inactive),28.7% (inactive),-9.7% (inactive),-6% (inactive),1 (inactive),–,–,2.95 (active),-1.19% (inactive),133% (active),0.9 (inactive),-0.326 (inactive)
Cc1cn([C@H]2C=C[C@@H](CO)O2)c(=O)[nH]c1=O,72.2% (inactive) and 110% (inactive),107% and 74.4%,-0.2% (inactive),1.1,4.4% (inactive),-0.2% (inactive),-1.6% (inactive),-0.3% (inactive),1.2% (inactive),-4.8% (inactive),-8.9% (inactive),-2% (inactive),1 (inactive),–,–,1.04 (inactive) and 0.101 (active),-3.56% (inactive) and -2.27% (inactive),-0.87% (inactive) and -5.05% (inactive),0.98 (inactive) and 1.04 (inactive),0.0189 (inactive)
CC(Cc1ccccc1)(NC(=O)CN)c1ccccc1 (stereo unspecified),118% (inactive),74.8%,0.8% (inactive),0,2.2% (inactive),-5.9% (inactive),-10.6% (inactive),0.5% (inactive),13.7% (inactive),17.1% (inactive),19.6% (inactive),–,–,–,–,1.07 (inactive),5.15% (inactive),6.83% (inactive),1.03 (inactive),1.57 (inactive)
OCc1cc(C(O)CNCCCCCCOCCCCc2ccccc2)ccc1O (stereo unspecified),94.7% (inactive) and 45.6% (inactive) and 21.7% (inactive),96% and 67.2% and 65.5%,2.7% (inactive),0.3,0.4% (inactive),-73.1% (inactive),27.2% (inactive),-0.4% (inactive),44.6% (inactive),46.4% (inactive),37.8% (inactive),2% (inactive),1 (inactive),–,–,0.98 (inactive),-1.97% (inactive),-2.76% (inactive),1.01 (inactive),-0.654 (inactive)
CCC(=O)O[C@]1(C(=O)SCF)[C@H](C)C[C@H]2[C@@H]3C[C@H](F)C4=CC(=O)C=C[C@]4(C)[C@@]3(F)[C@@H](O)C[C@@]21C,82.3% (inactive) and 83.8% (inactive),68.2% and 100%,0.9% (inactive),2.7,0.4% (inactive),-30.2% (inactive),-19.4% (inactive),9.8% (inactive),6.27% (inactive),39.6% (inactive),-7.2% (inactive),–,–,–,–,1 (inactive),5.94% (inactive),5.29% (inactive),1.02 (inactive),–
CC(C)(C(=O)c1cccnc1)c1cccnc1,42.4% (inactive) and 90.8% (inactive) and 15.1% (inactive),102% and 94.8% and 117%,4.8% (inactive),1.3,0.7% (inactive),-5.6% (inactive),4.4% (inactive),0.8% (inactive),0.97% (inactive),1.2% (inactive),-9.4% (inactive),–,–,–,–,1.03 (inactive),1.36% (inactive),1.05% (inactive),0.96 (inactive),–
CCN1CCC[C@H]1CNC(=O)c1cc(S(N)(=O)=O)ccc1OC,118% (inactive) and 67.6% (inactive),78.9% and 220%,-1.5% (inactive),0.2,1% (inactive),-4.3% (inactive),10.5% (inactive),-3% (inactive),-5.3% (inactive),-4.8% (inactive),-5.7% (inactive),-1% (inactive),1 (inactive),–,–,1.03 (inactive),0.4% (inactive),6.06% (inactive),0.97 (inactive),-0.132 (inactive)
CC[N+](C)(CC)CCOC(=O)C(O)(c1ccccc1)C1CCCCC1 (stereo unspecified),65.2% (inactive),67.2%,-1% (inactive),3.2,-1.5% (inactive),-16.6% (inactive),-4.7% (inactive),-3.3% (inactive),0.4% (inactive),0.8% (inactive),-8.3% (inactive),–,–,–,–,0.93 (inactive),-3.71% (inactive),-1.18% (inactive),0.89 (inactive),-0.249 (inactive)
Nc1nc(F)nc2c1ncn2[C@@H]1O[C@H](CO)[C@@H](O)[C@@H]1O,18.4% (inactive),114%,0.3% (inactive),2.3,-0.6% (inactive),12.6% (active),106% (active),-2% (inactive),38% (inactive),17.2% (inactive),19.4% (inactive),–,–,–,–,1.01 (inactive),1.36% (inactive),-2.76% (inactive),1.02 (inactive),–
